# Bioassay records (PubChem)
# Hits are enriched below; roughly 3.9% of the tested compounds scored in any of these assays.
# HSF1 inhib: HSF1 inhibitors in luciferase reporter cells, primary screen, cell-based, NIH3T3, luminescence; NIH3T3-HGL HSE-luciferase, MG132-induced, luminescence 8 h; active compounds read low; activity change, negative = inhibition, % at 7.5 µM (by protocol); 300,000 compounds, 0.77% hits; AID 2098, 2009;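 active = more than half of replicate wells show activity change below -50%, luminescence cut by over half; inconclusive = some wells, but at most half, below -50%; inactive = no replicate well below -50%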;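 also: luciferase reports HSF-1 transcriptional activity via heat shock element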
# Wnt act: Wnt/beta-catenin pathway activators, primary screen, cell-based, plate reader, single point; activation, % at 9.35 µM; Wnt/beta-catenin reporter cell assay, activator; AID 743398, 2014; 300,000 compounds, 1.2% hits; in the data active = activation above about 30%, passing the limit was not always enough; inconclusive = no clear call, values can overlap the other calls
# HSF1 activator: HSF-1 activators, primary screen, NIH3T3-HGL cells, MG132 stress, luminescence, single point. 300,000 compounds, 1.7% hits. NIH3T3-HGL HSF-1 luciferase reporter, 8 h; 100% = twice DMSO control signal. activation, % at 9 µM. AID 504408, 2011;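 active = mean replicate activation of at least 50% with a set share of replicates each reaching 50%; inconclusive = only one of those two conditions met; inactive = mean below 50% and too few replicates reaching it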
# esBAF inh: Bmi1 luciferase reporter increase in mESCs, primary screen, esBAF inhibitor project, mouse ES cells, Bmi1 luciferase knock-in, single point; 24 h; 100% = twice the neutral-well signal; 350,000 compounds, 2% hits; reporter increase, % at 12.5 µM; in the data active = activation above about 40%; inconclusive = no clear call, values can overlap the other calls;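 also: a rise in the Bmi1 reporter signal indicates esBAF inhibition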
# MITF TRPM1 HTS: activators of MITF-driven TRPM1 promoter reporter, primary screen, cell-based, SK-MEL-5, luciferase, single point; SK-MEL-5 TRPM1-promoter luciferase, 24 h; % of positive control, neutral wells = 0; activation, % at 12.5 µM; 300,000 compounds, 0.75% hits; AID 588334, 2011;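 active = mean activation of at least 80% with every replicate also reaching 80%; inconclusive = mean reaches 80% but some replicate falls short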
# Numbers stand for hits; n = inactive; u = inconclusive; x = no result shown.
SMILES,HSF1 inhib,Wnt act,HSF1 activator,esBAF inh,MITF TRPM1 HTS
CCCn1c(N2CCN(CC(=O)NCc3cccs3)CC2)nc2ccccc21,-72,n,n,n,n
COc1ccc(Cn2c(SC)nc3ccccc32)cc1[N+](=O)[O-],-61,x,n,n,n
CNC[C@@H]1Oc2ccc(NS(=O)(=O)c3ccc(OC)cc3)cc2C(=O)N([C@H](C)CO)C[C@@H]1C,x,x,x,n,x
O=C1/C(=C/c2cccs2)SC(=S)N1c1ccccc1,n,n,n,n,n
O=C(N/N=C/c1ccccc1F)NC12CC3CC(CC(C3)C1)C2,n,n,87,u,n
CN(Cc1ccccc1)c1ncnc2c1cnn2-c1ccccc1,n,n,n,n,85
CO[C@H]1CN(C)C(=O)c2ccc(NC(=O)Nc3ccc(Cl)cc3)cc2OC[C@H](C)NC[C@@H]1C,x,x,x,n,x
Cc1ccc(NC(=O)C2COc3ccccc3O2)nc1 (stereo unspecified),n,n,n,n,n
CCOC(=O)CSc1nc2c(sc3ccc([N+](=O)[O-])cc32)c(=O)n1Cc1ccco1,n,n,254,x,n
O=C(/C=C/c1cccc(Cl)c1)NCc1cccs1,n,n,52,n,x
CCN(CC)Cc1c(C(=O)N/N=C/c2cccc(OCc3cccc(Cl)c3)c2)nnn1-c1nonc1N,n,n,57,n,n
Cc1nc2cc(NC(=O)c3ccc(Br)s3)ccc2s1,n,n,56,70,n
CCCCC(=O)N1CCCC(c2nc(-c3cccc(OC)c3)no2)C1 (stereo unspecified),n,n,n,n,n
Cc1nn(-c2ccc(Cl)cc2)c(N)c1C(O)(CSc1nccn1C)C(F)(F)F (stereo unspecified),x,n,x,n,n
C[C@H](CO)N1C[C@H](C)[C@@H](CN(C)Cc2ccc(Cl)c(Cl)c2)Oc2c(NC(=O)NC3CCCCC3)cccc2C1=O,x,x,x,n,x
CCOC(=O)C(=Cc1ccc(-n2cncn2)cc1)C(=O)OCC,n,n,127,n,n
Cc1ccc(S(=O)(=O)Nc2nc3ccccc3nc2NCc2ccco2)cc1,n,x,68,92,n
O=C(NCCc1ccc(Cl)cc1)c1ccc(Br)s1,n,n,67.1,64.3,u
Cc1csc2nc(CCNS(=O)(=O)c3cccs3)cn12,n,n,n,53,n
CCC(C)NC(=O)Cc1c(C)c2cc3c(cc2oc1=O)OC(C)(C)CC3 (stereo unspecified),n,n,n,67,n
Cc1ccc(NC(=O)c2ccc3nc[nH]c3c2)nc1,n,n,n,x,n
S=C(N/N=C/c1ccc2ncccc2c1)Nc1cccnc1,-65,n,n,n,n
CCC(=O)NC(=S)Nc1ccc(-c2nc3ccc(C)cc3s2)cc1,n,36,n,u,113
O=C([C@@H]1[C@@H](CO)[C@@H]2Cn3c(ccc(/C=C/c4ccccc4)c3=O)[C@H]1N2)N1CCCCC1,x,x,x,n,x
COc1ccccc1Nc1nc(N)nc(-c2cc3ccccc3o2)n1,n,n,n,n,x
SMILES,HSF1 inhib,Wnt act,HSF1 activator,esBAF inh,MITF TRPM1 HTS
CCC(=O)Nc1cc(-c2nn(C)c(=O)c3ccccc23)ccc1OC,n,x,n,n,n
Cc1cc(C)c(C)c(OCC(=O)O/N=C(\N)c2ccncc2)c1,n,n,n,n,n
Cc1ccc(NC(=O)c2ccc3nc[nH]c3c2)c(O)c1,n,n,66,51,n
COc1ccc(NC(=O)N(C)C[C@H]2OCCCC[C@H](C)Oc3ccc(NC(=O)c4ccncc4)cc3C(=O)N([C@@H](C)CO)C[C@H]2C)cc1,x,x,x,n,x
C[C@@H]1CN([C@@H](C)CO)C(=O)c2cc(C3=CCCC3)cnc2O[C@H]1CN(C)C(=O)c1ccc(F)cc1,x,x,x,n,x
O=C(N/N=C/c1ccc(Cl)c([N+](=O)[O-])c1)c1cc(-c2ccccc2)nc2ccccc12,n,n,128,n,n
O=C(Nc1ccc(-c2ccccc2)cc1)c1ccccc1,n,n,n,n,n
CCCc1cc(=O)n2[nH]c(-c3ccc(C)cc3)cc2n1,n,x,n,n,n
CC(=O)Nc1ccc(C(=O)COC(=O)c2c(C)noc2C)c(F)c1,x,n,x,n,x
Cc1ccc(/C=C(\C#N)C(=O)Nc2c(C)cccc2C)s1,n,n,n,n,n
C[C@@H]1CN([C@H](C)CO)C(=O)c2cc(C#CC3(O)CCCC3)cnc2O[C@H]1CN(C)Cc1ccccn1,x,x,x,n,x
CCC1CCCCN1C(=O)CSc1nnc(-c2ccco2)o1 (stereo unspecified),x,47.4,x,n,n
C/C(=C\c1ccccc1)C(=O)Nc1cc(C)on1,n,n,n,56,u
Cc1noc(C)c1C(=O)Nc1nc(-c2cccs2)cs1,x,30.2,x,u,n
O=C(O)c1ccccc1C(=O)Nc1ccc(Br)c2cccnc12,n,n,51,x,n
COc1ccc(S(=O)(=O)N(C)C[C@@H]2Oc3ccc(NC(=O)CCCN(C)C)cc3C(=O)N([C@@H](C)CO)C[C@@H]2C)cc1,x,x,x,n,x
COc1ccc(NC(=O)C2C3C=CC(O3)C2C(=O)O)cc1 (stereo unspecified),n,n,n,n,x
N#Cc1c(/N=C/C=C/c2ccccc2)sc2c1CCCC2,n,n,n,n,n
CC(=O)c1sc(NC(=O)c2cccc(C)c2)nc1C,n,n,n,x,n
Cc1ccc2nc(NC(=O)c3ccccn3)sc2c1,n,n,n,n,n
N=c1c(S(=O)(=O)c2ccc(Br)cc2)cc2c(=O)n3ccccc3nc2n1Cc1ccco1,n,n,n,n,n
Clc1ccc(CCNc2nc3ccccc3s2)cc1,n,x,n,x,n
CCOC(=O)c1ccc2nc3c(cc2c1)CCS3,n,x,n,50,n
CC(=O)c1ccc(Nc2ccc(-c3ccccc3F)nn2)cc1,n,30.8,n,u,n
C=CCn1c(O)c(N=NC(=O)OC(C)(C)C)c2ccccc21,n,x,n,x,n
SMILES,HSF1 inhib,Wnt act,HSF1 activator,esBAF inh,MITF TRPM1 HTS
CCOC(=O)c1cn[nH]c1NC(=S)Nc1ccc(Cl)cc1,n,36,n,n,x
C[C@H]1CN([C@@H](C)CO)C(=O)c2cc(C#CC3CCCC3)cnc2O[C@@H]1CN(C)C(=O)C1CC1,x,x,x,n,x
COc1ccc(/C(N)=N/OC(=O)/C=C/c2ccccc2)cc1,n,u,53.8,n,n
Clc1ccc2nc(N3CCN(c4ccccc4)CC3)sc2c1,n,x,u,x,x
CCS(=O)(=O)N1Cc2ccccc2CC1C(=O)Nc1cccc(OC)c1 (stereo unspecified),n,n,n,53,n
CC(C)(C)OC(=O)N1CSC[C@H]1C(=O)NC[C@H](CC(=O)O)c1ccc(Cl)cc1,n,n,82,n,n
